The whole screen tested about 1,300 compounds, of which about 140 (11%) were called active. How the calls were made is not given here. Not all results are given here. Potency and affinity values are given separately.
These molecules were tested against Prostaglandin E2 receptor EP2 subtype (Homo sapiens) (UniProt P43116) (assay: compounds shifting PGE2 potency at EP2 – cell-based, human EP2, PGE2 EC50 shift, dose response (AID 1421)). Conditions: EP2-expressing cells, PGE2 EC50 shift by compound; at 20 µM.
Prostaglandin E2 receptor EP2 subtype (Homo sapiens), sequence (P43116 whole entry, looked up): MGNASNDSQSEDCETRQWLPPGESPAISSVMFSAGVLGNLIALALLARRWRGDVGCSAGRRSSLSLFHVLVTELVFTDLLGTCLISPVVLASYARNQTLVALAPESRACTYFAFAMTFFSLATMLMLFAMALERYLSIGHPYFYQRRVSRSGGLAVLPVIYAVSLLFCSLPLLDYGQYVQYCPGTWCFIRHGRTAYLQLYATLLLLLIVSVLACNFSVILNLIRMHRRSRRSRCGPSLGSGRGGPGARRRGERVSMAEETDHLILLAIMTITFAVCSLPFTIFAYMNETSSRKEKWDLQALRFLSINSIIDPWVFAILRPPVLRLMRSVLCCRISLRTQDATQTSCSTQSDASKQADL

PGE2 EC50 with compound, inactive:
Cn1c(=O)c2c(nc(CN3CCN(c4ccccc4)CC3)n2Cc2c(F)cccc2Cl)n(C)c1=O 0.37 nM
CCn1c(=NC(=O)c2ccc(S(=O)(=O)N3CCOCC3)cc2)sc2cccc(OC)c21 1.76 nM
Cn1c(=O)c2c(nc(SCC(=O)N3CCc4ccccc4C3)n2C)n(C)c1=O 0.76 nM
COc1cc2ccccc2cc1C(=O)NC(=S)Nc1cc(C(=O)O)ccc1C 58.1 nM
COc1cccc(N=c2oc3c(C)ncc(CO)c3cc2C(=O)Nc2ccccc2OC)c1 0.96 nM
Cc1cc2cc3c(cc2nc1SCC(=O)OC(C)C)OCO3 0.21 nM
Cc1cc(SCC(=O)c2ccccc2)nc2ccccc12 1.19 nM
C=CCSc1nc(N(CC)CC)c2sccc2n1 0.61 nM
O=c1c2ccccc2n(Cc2ccc(Cl)cc2)c(=O)n1Cc1ccco1 0.38 nM
Cc1cccc(Cn2c(=O)n(Cc3ccco3)c(=O)c3ccccc32)c1 0.31 nM
CCOC(=O)c1sc2nccc(N(C)C)c2c1N=CNOCc1ccccc1 0.21 nM
c1ccn(-c2ncnc3sc4c(c23)CCCC4)c1 0.38 nM
CSc1nnc2c3ccccc3c3ccccc3c2n1 0.24 nM
Fc1ccccc1Nc1nc2c(s1)CCc1ccccc1-2 0.26 nM
C=C[C@@](C)(O)CCC1C(=C)C[C@H](O)C2C(C)(C)CCCC12C (stereo partly specified) 0.59 nM
CCOC(=O)CSc1nc(Cc2ccccc2)nc2ccccc12 0.35 nM
COC(=O)CSc1nc(Cc2ccccc2)nc2ccccc12 0.17 nM
CCN(Cc1cc(Cl)cc(C)c1O)Cc1c(O)ccc2ccccc12 0.73 nM
Cc1ccc(-c2cccc(C(=O)NCc3ccccc3)n2)c2ccccc12 0.42 nM
COC(=O)c1c(C)nc2ccccc2c1-c1ccccc1 0.22 nM
CCCn1c(C)nc2c(c1=O)c1nc3ccccc3nc1n2CCC1=CCCCC1 0.36 nM
O=C(Nc1cccc(Cl)c1N1CCCCC1)c1ccc2c(c1)OCCO2 0.26 nM
CCCCOc1ccccc1NC(=O)c1scc2c1OCCO2 0.31 nM
CCOC(=O)c1c(NC(=O)CSc2nnnn2CC)sc(C)c1C 0.73 nM
O=C(Nc1ccccc1)c1nn(-c2cccc(C(F)(F)F)c2)ccc1=O 0.1 nM
O=C(Cc1ccccc1)Nc1ccccc1N1CCN(c2ccccc2)CC1 0.28 nM
O=C(COc1ccccc1)Nc1ccccc1N1CCN(c2ccccc2)CC1 0.2 nM
CN(C)c1ncc(S(=O)(=O)c2ccccc2)c(-c2ccccc2Cl)n1 0.23 nM
O=C(CSc1nc2ccccc2o1)Nc1ccccc1N1CCCCCC1 0.53 nM
O=C(c1ccccc1O)N1N=C(c2ccccc2)CC1(O)C(F)(F)F (stereo unspecified) 0.51 nM
N#Cc1sc2nc(N3CCCCC3)c3c(c2c1N)CCCC3 0.26 nM
NC(=O)c1sc2nc(N3CCCCC3)c3c(c2c1N)CCCC3 0.08 nM
Cc1ccc(S(=O)(=O)n2c3ccc(Cl)cc3c3nc(C)sc32)cc1 0.13 nM
Cc1cccc(C)c1OCc1nnc(SCC(=O)Nc2nccs2)n1-c1ccccc1 0.57 nM
CC(=O)c1ccc2c(c1)c1ccccc1n2CC(C)C 0.19 nM
Cc1cc([N+](=O)[O-])c(C)c(Br)c1C 0.91 nM
O=C(O)c1nc2nc(Cl)c(Cl)nc2[nH]1 0.87 nM
O=C(Nc1ccccc1N1CCCCC1)c1ccc2nccnc2c1 0.08 nM
O=C(Nc1ccccc1N1CCCCC1)c1cccc(F)c1 0.33 nM
O=C(Nc1ccccc1Oc1ccccc1)c1cnccn1 0.75 nM
O=C(Nc1ccccc1N1CCCC1)c1cc2ccccc2o1 0.19 nM
O=C(Nc1ccccc1N1CCCCC1)c1ccc(F)cc1 0.41 nM
CC1CCN(c2ccccc2NC(=O)c2ccc(F)cc2)CC1 0.3 nM
O=C(CNCC1CCCCC1)Nc1ccccc1N1CCCCC1 0.57 nM
O=C(Nc1ccccc1N1CCCCC1)c1cccc([N+](=O)[O-])c1 0.3 nM
CCOC(=O)c1c(N)sc(-c2ccccc2)c1C 0.8 nM
O=C(CO/N=C/c1ccccc1)N1c2ccccc2Oc2ccccc21 0.59 nM
CC1CCN(c2nc3c(c(=O)[nH]c(=O)n3C)n2CC(C)CSc2nnnn2-c2ccccc2)CC1 (stereo unspecified) 0.73 nM
COC(=O)c1cc2occc2n1Cc1cccc(C)c1 0.36 nM
CCc1nc2c(cnn2-c2ccc(Cl)cc2)c(=O)n1-c1ccc(OC)cc1 1.12 nM
COc1ccc(Cl)cc1-n1c(C)ccc1C 0.33 nM
CCCCc1nc(SCCOC)c2c(=O)n(C)c(=O)n(C)c2n1 0.46 nM
CCC(=O)Oc1ccc(C(CC)C(CC)c2ccc(OC(=O)CC)cc2)cc1 (stereo unspecified) 0.53 nM
O=c1c2ccccc2c(=O)n(Cc2ccccc2)n1Cc1ccccc1 0.08 nM
CC(=O)Oc1ccc2ccccc2c1C(NC(=O)Cc1ccccc1)c1ccccc1 (stereo unspecified) 0.32 nM
COc1ccc(CSC2=C(C#N)C(=O)NC3(CCCCC3)S2)cc1 0.76 nM
COc1ccc(C(=O)Nc2ccccc2N2CCCCC2)cc1[N+](=O)[O-] 0.44 nM
O=C(Nc1ccccc1N1CCCCC1)c1ccc(Cl)c([N+](=O)[O-])c1 0.55 nM
Cc1cccc(-n2c(CCc3ccccc3)nnc2SCC(=O)c2ccccc2)c1 0.19 nM
COc1ccccc1C(CC(=O)c1ccccc1)CC(=O)c1ccccc1 0.61 nM
O=c1[nH]c(=S)c2c(n1-c1ccccc1)CCC2 1.62 nM
